For assay [1], the target named is ATP-dependent 6-phosphofructokinase (Trypanosoma brucei brucei) (UniProt O15648). The assay is described as follows: qHTS Assay to Find Inhibitors of T. brucei phosphofructokinase: hit validation (AID 492961).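 Further: luminescence reports ADP formed as PFK phosphorylates fructose-6-phosphate with ATP.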 The method, boiled down: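 Compounds titrated; %activity normalized to 0x and 1x enzyme controls, curve-fitted. Readout: ADP-Glo luminescence after 45 min room-temperature reaction of 1.25 nM PFK, 0.1 mM ATP, 0.5 mM F6P, pH 8.0.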
(In general: Quantitative high-throughput screening tests each substance at several concentrations.)

For another assay, the system named is AA1029. Nature of the assay: qHTS profiling for inhibitors of Plasmodium falciparum proliferation (AID 504749). Further: nearly all actives have a fitted effect of over 60% in size. Further: potency means the concentration at half of the fitted maximal effect. Conditions: P. falciparum in erythrocytes, SYBR Green DNA, 72 h; series mostly up to 12.8 µM. A digest of the protocol: (§1)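 Each compound contacts P. falciparum-infected red blood cells for 72 h at 37 C; lysis buffer (Tris, EDTA, saponin, Triton X, SYBR Green I) is added and fluorescence measured next morning; values normalized to controls.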

Another assay relates to CP194. The description is as above. Conditions: P. falciparum in erythrocytes, SYBR Green DNA, 72 h; series mostly up to 12.8 µM. The method, boiled down: as §1
The test system of a further assay is CP203. Described as above. As to conditions: P. falciparum in erythrocytes, SYBR Green DNA, 72 h; series mostly up to 12.8 µM. A digest of the protocol:
as §1

The next assay relates to CP211. Described as above. As to conditions: P. falciparum in erythrocytes, SYBR Green DNA, 72 h; series mostly up to 12.8 µM. A digest of the protocol: as §1
The next assay has as its system CP335. The description is as above. Conditions: P. falciparum in erythrocytes, SYBR Green DNA, 72 h; series mostly up to 12.8 µM. A digest of the protocol:
as §1

The next assay deals with P93_24. The assay is described as above. Conditions: P. falciparum in erythrocytes, SYBR Green DNA, 72 h; series mostly up to 12.8 µM. A digest of the protocol: as §1
The subject of another assay is TAB109. The assay is described as above. As to conditions: P. falciparum in erythrocytes, SYBR Green DNA, 72 h; series mostly up to 12.8 µM. The method, boiled down:
as §1

Assay [2] can be described thus: Confirmation and Secondary Assay for Modulators of Hemoglobin Beta Chain Splicing at IVS2 654 locus (AID 910).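 Further: HeLa cells stably carrying EGFP split by mutant beta-globin IVS2-654 intron.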 The method, boiled down: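 HeLa cells stably expressing EGFP interrupted by β-globin IVS2-654 intron, seeded overnight in Opti-MEM/2% FCS, then treated 2 days at 37 °C. Restored splicing read as total peak GFP intensity per well by laser scanning cytometry (488 nm excitation, 500–520 nm emission); 500 nM antisense PNA as control.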

A short description of assay [3]: Confirmation and Secondary Assay for Modulators of Hemoglobin Beta Chain Splicing at IVS2 705 locus (AID 930).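 Further: HeLa cells stably expressing the EGFP-705 splicing reporter; GFP fluorescence per well restored by corrected splicing of the IVS2-705 intron in EGFP.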 A digest of the protocol:
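Splice-correction reporter: EGFP cDNA split by beta-globin intron 2 bearing the 705 mutation, stably in HeLa. Compound incubation 2 days, 37C; fluorescent objects 5-250 µm summed per well.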

The target in assay [4] is Cytochrome P450 3A4 (Homo sapiens) (UniProt P08684). Nature of the assay: qHTS Assay for Activators of Cytochrome P450 3A4 (AID 885). Further: nearly all actives have a fitted effect of over 65% in size. The method, boiled down: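 CYP3A4 activity: Luciferin-PPXE O-dealkylation, 25uM substrate, 200mM KPO4, RT throughout. Read-out is luciferase luminescence; higher values reflect activation.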
The subject of another assay is DFO2036. Nature of the assay: qHTS profiling for inhibitors of Plasmodium falciparum proliferation (AID 504749). Further: nearly all actives have a fitted effect of over 60% in size. Further: potency means the concentration at half of the fitted maximal effect. Conditions: P. falciparum in erythrocytes, SYBR Green DNA, 72 h; series mostly up to 12.8 µM. The method, boiled down: as §1
The next assay relates to 7G8. The description is as above. Conditions: P. falciparum in erythrocytes, SYBR Green DNA, 72 h; series mostly up to 12.8 µM. A digest of the protocol:
as §1

For a further assay, the system named is CP215. The assay is described as above. As to conditions: P. falciparum in erythrocytes, SYBR Green DNA, 72 h; series mostly up to 12.8 µM. A digest of the protocol:
as §1

In another assay the test system is DIV17. Described as above. As to conditions: P. falciparum in erythrocytes, SYBR Green DNA, 72 h; series mostly up to 12.8 µM. The method, boiled down:
as §1

The subject of another assay is GB4. Described as above. As to conditions: P. falciparum in erythrocytes, SYBR Green DNA, 72 h; series mostly up to 12.8 µM. A digest of the protocol: as §1
For the next assay, the system named is PC26. Described as above. As to conditions: P. falciparum in erythrocytes, SYBR Green DNA, 72 h; series mostly up to 12.8 µM. A digest of the protocol: as §1
For assay [5], the target named is Cytochrome P450 2D6 (Homo sapiens) (UniProt P10635). Nature of the assay: qHTS Assay for Inhibitors and Substrates of Cytochrome P450 2D6 (AID 891). Further: potency means the concentration at half of the fitted maximal effect; nearly all actives have a fitted effect of over 60% in size. The method, boiled down:
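Luminescent read-out of luciferin formed by 5 nM human CYP2D6 demethylating 30 uM Luciferin-ME EGE (Km level) over 60 min at room temperature after NADPH regeneration addition. Data normalized to full inhibition by 1.43 uM quinidine.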

Assay [6] deals with Cytochrome P450 2C9 (Homo sapiens) (UniProt P11712). Nature of the assay: qHTS Assay for Inhibitors and Substrates of Cytochrome P450 2C9 (AID 883). Further: nearly all actives have a fitted effect of over 60% in size. The method, boiled down:
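Human CYP2C9 (10nM) with Luciferin-H at 100uM (its KM) in 25mM KPO4; compound preincubated 10 min at 37C, then NADPH regeneration for 60 min at 37C. Luciferin read by luminescence after detection reagent; normalized to 57uM sulphaphenazole as full inhibition.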

A number with no mark means an inactive call. Inconclusive results are not listed. Active and inactive are the calls of the source. The call rests on the fitted dose curve; in most records, active means well fitted curve in the direction sought with a large enough effect; inconclusive means small, poorly fitted or top-dose-only effect, or another doubt; inactive means no such curve, though single readings can be large; an effect the other way counts as inactive or inconclusive.

ATP-dependent 6-phosphofructokinase (Trypanosoma brucei brucei), sequence (O15648 whole entry, looked up): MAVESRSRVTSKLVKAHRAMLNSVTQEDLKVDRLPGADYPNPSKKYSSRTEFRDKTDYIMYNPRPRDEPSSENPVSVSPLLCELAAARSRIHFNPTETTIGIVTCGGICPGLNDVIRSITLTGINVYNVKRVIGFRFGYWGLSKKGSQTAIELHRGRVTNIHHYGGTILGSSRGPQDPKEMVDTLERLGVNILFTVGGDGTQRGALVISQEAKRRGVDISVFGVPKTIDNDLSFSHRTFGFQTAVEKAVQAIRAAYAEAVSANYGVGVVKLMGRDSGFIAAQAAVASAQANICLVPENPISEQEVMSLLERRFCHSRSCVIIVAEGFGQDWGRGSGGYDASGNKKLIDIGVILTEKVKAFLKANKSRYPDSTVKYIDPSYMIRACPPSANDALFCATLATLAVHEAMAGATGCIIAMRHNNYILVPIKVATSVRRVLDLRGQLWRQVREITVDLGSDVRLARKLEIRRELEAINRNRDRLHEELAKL
Cytochrome P450 2D6 (Homo sapiens), sequence (P10635 whole entry, looked up): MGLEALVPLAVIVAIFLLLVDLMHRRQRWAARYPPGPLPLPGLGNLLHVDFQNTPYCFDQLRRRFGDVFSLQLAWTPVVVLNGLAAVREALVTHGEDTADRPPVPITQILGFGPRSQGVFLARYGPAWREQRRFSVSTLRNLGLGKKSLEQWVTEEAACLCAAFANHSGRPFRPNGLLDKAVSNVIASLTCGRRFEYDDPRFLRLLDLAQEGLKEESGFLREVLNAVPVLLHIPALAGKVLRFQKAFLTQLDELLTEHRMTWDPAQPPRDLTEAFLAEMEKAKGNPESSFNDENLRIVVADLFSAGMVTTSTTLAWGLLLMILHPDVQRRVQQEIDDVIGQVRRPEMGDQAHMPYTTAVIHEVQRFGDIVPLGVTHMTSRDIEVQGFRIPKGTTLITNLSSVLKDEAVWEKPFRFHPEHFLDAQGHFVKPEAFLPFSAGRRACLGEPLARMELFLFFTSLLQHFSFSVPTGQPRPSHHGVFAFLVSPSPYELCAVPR
Cytochrome P450 3A4 (Homo sapiens), sequence (P08684 whole entry, looked up): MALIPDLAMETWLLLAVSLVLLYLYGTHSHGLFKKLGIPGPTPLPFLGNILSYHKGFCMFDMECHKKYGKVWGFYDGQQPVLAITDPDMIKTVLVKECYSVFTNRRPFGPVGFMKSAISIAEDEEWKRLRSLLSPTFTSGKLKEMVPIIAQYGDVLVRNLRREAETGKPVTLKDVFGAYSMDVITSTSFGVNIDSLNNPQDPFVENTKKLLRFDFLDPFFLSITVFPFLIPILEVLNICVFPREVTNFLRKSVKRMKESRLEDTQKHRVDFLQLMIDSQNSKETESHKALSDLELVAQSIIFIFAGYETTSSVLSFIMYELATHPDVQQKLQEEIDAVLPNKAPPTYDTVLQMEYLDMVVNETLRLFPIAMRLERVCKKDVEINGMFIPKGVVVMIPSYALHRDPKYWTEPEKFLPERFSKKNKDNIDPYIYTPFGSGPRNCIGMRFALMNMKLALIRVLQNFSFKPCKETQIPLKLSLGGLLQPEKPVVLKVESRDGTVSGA
Cytochrome P450 2C9 (Homo sapiens), sequence (P11712 whole entry, looked up): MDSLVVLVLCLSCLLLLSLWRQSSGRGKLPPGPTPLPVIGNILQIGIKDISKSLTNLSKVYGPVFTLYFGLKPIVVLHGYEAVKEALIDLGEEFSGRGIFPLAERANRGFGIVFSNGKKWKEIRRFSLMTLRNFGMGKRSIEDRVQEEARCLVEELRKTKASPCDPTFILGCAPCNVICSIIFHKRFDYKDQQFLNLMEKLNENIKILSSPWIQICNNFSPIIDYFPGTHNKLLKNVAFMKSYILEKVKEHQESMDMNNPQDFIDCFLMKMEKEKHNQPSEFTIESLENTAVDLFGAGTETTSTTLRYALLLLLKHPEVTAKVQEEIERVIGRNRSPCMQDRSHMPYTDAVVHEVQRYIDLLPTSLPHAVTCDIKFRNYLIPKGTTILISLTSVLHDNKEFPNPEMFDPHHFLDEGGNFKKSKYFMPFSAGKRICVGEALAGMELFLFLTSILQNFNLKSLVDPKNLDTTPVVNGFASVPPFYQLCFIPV

Turning to `CNC[C@H](O)c1ccc(OC(=O)C(C)(C)C)c(OC(=O)C(C)(C)C)c1`, in assay [1], the compound was called inactive. In addition, the Potency entry in the assay on AA1029, in the assay with CP194, with CP203, in the assay with CP211, in the assay with CP335 and in the assay on P93_24 was “inactive” throughout. The Potency result with TAB109 was “inactive”.

For `Fc1ccc(Nc2nc(-c3cccnc3)nc3ccccc23)cc1`, the Potency entry in assay [2] and in [3] was “inactive” in each case.

Consider `COc1ccc([C@@H]2CC(=O)c3c(O)cc(O)cc3O2)cc1O`, for which, in assay [4], the Potency entry was “inactive”.

Regarding `CCN1CCC[C@@H](OC(=O)C(c2ccccc2)c2ccccc2)C1`, the Potency entry in the assay with CP211 and with DFO2036 was “inactive” each time.

Regarding `CCCCC[C@H](O)/C=C\[C@H]1[C@H](C/C=C\CCCC(=O)O)[C@@H](O)C[C@H]1O` (tested in a mixture with another compound), the Potency entry in the assay on 7G8, in the assay with AA1029, in the assay with CP194, with CP203, in the assay on CP211 and with CP215 was “inactive” each time. The Potency result in the assay on CP335, in the assay with DFO2036, with DIV17, in the assay on GB4, in the assay on P93_24 and in the assay with PC26 was “inactive” in each case. In the assay with TAB109, the Potency result is “inactive”.

Take `C1CCN2C[C@@H]3C[C@@H](CN4CCCC[C@H]34)[C@H]2C1`: the Potency result in the assay with 7G8, with AA1029, with CP194, in the assay with CP203, with CP211 and in the assay with CP335 was “inactive” in each case. In addition, the Potency result in the assay on DFO2036, with DIV17, in the assay on GB4, with P93_24, in the assay with PC26 and in the assay on TAB109 was “inactive” each time.

With `C=C1c2c(Cl)ccc(O)c2C(O)=C2C(=O)[C@@]3(O)C(O)=C(C(N)=O)C(=O)[C@@H](N(C)C)[C@@H]3[C@@H](O)[C@H]12`, the result in [1] was inactive. Besides, the Potency with 7G8 was 3.16 µM (active). Moreover, the Potency result with CP203, with CP211, in the assay with CP215 and with DIV17 was “inactive” each time.

As to `CC(C)(C)NC[C@@H](O)COc1ccccc1C1CCCC1`, the Potency was 2.51 µM (active) in assay [5]; 0.708 µM (active) with 7G8; 2.82 µM (active) with AA1029; 5.73 µM (active) in the assay with CP194; 3.22 µM (active) in the assay with CP203; 4.55 µM (active) in the assay with CP215. The Potency with CP335 was 3.61 µM (active); in the assay on DIV17, 3.22 µM (active); with GB4 it was 1.81 µM (active); in the assay with P93_24, 2.24 µM (active); with PC26, 6.42 µM (active); with TAB109, 3.16 µM (active). Also, the outcome in assay [1] was inactive.

As to `C[C@H]1CS(=O)(=O)CCN1/N=C\c1ccc([N+](=O)[O-])o1`, the Potency entry in the assay on AA1029, with CP194, in the assay on CP203, with CP211, in the assay with CP215 and in the assay with CP335 was “inactive” each time. The Potency entry in the assay on DFO2036, with P93_24 and with PC26 was “inactive” throughout.

Take `CC(=C(CCOP(=O)(O)O)SC(=O)c1ccccc1)N(C=O)Cc1cnc(C)nc1N`: the Potency entry (in assay [2]; in assay [3]; with AA1029; in the assay on CP194; in the assay on CP203; in the assay on CP211) was “inactive” in each case. Besides, the Potency entry in the assay with CP215, in the assay with CP335, in the assay with DFO2036, with DIV17, in the assay with GB4 and with P93_24 was “inactive” in each case. Further, the Potency result in the assay on PC26 and in the assay with TAB109 was “inactive” each time.

`C[N+](C)(CCCOc1ccccc1)c1ccccc1`: the Potency in assay [5] was 0.0158 µM (active).

On to `COc1cc(N)c(Cl)cc1C(=O)N[C@H]1CCN(CCCOc2ccc(F)cc2)C[C@H]1OC`, for which the compound was called inactive in assay [6] and in [1]. The Potency in the assay on 7G8 was 5.01 µM (active). Further, the Potency result with CP203 and in the assay on CP215 was “inactive” in each case.

Values taken from PubChem BioAssay (NCATS).
